Activity calls are given as the source filed them.
Legend:
[1] = binders of probe aFSTL3 on microarray, primary screen, stem cell growth factor project, biochemical, small-molecule microarray, fluorescence 635/667 (AID 1064); settings: higher = more signal;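 note: measures binding of the biotinylated anti-FSTL3 antibody to printed compounds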
[2] = binders from COS7 lysate, DM2A8 probe, primary screen, torsin A project, cell lysate, small-molecule microarray, fluorescence 635/667 (AID 1065); settings: higher = more signal, COS7 lysate expressing mutant human TOR1A
[3] = binders of probe aFGF2 on microarray, primary screen, stem cell growth factor project, biochemical, small-molecule microarray, fluorescence 635/667 (AID 1067); settings: higher = more signal;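 note: measures binding of biotinylated aFGF2 protein to printed compounds on slides; z-score merges feature fluorescence and signal-to-noise across triplicate slides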
[4] = binders of probe aFGF10 on microarray, primary screen, stem cell growth factor project, biochemical, small-molecule microarray, fluorescence 635/667 (AID 1071); settings: higher = more signal;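 note: score merges 667 nm spot intensity and signal to noise from triplicate slides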
[5] = target: Neurogenic locus notch homolog protein 2 (Homo sapiens) (UniProt Q04721); experiment: Notch2 binders on small-molecule microarrays, primary screen, biochemical, small-molecule microarray, 635 nm fluorescence, stem cell growth factors (AID 1073); settings: Notch2 binding, higher = more signal
[6] = target: Pro-neuregulin-1, membrane-bound isoform (Homo sapiens) (UniProt Q02297); experiment: NRG1 binders on small-molecule microarrays, primary screen, psychiatric disease protein project, biochemical, small-molecule microarray, fluorescence 635/667 (AID 1075); settings: NRG1 binding, 635 nm fluorescence, higher = more signal;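 note: score combines 667 nm spot fluorescence with signal to noise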
[7] = tested on: Neuregulin-1 EGF-like domain; experiment: binders of neuregulin-1 EGF-like domain, primary screen, biochemical, small-molecule microarray, 635 nm fluorescence (AID 1081); settings: small-molecule microarray binding, higher = more signal;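 note: binding of the protein to compounds printed on small-molecule microarray slides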
[8] = FRG1 promoter luciferase signal modulators, primary screen, FRG1 inhibition for FSHD, cell-based, C2C12 myotubes, firefly/Renilla luciferase, luminescence (AID 1084); settings: higher = more signal, called active from +8 up or from −8 down
[9] = binders of probe aFST on microarray, primary screen, stem cell growth factor project, biochemical, small-molecule microarray, fluorescence 635/667 (AID 1086); settings: higher = more signal;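 note: score merges 667 nm fluorescence with signal-to-noise of each printed compound spot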
[10] = binders of probe aHhip on microarray, primary screen, stem cell growth factor project, biochemical, small-molecule microarray, fluorescence 635/667 (AID 1087); settings: higher = more signal;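 note: score merges spot fluorescence at 667nm with spot signal to noise ratio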
[11] = tested on: PRMT1 (protein arginine N-methyltransferase 1); experiment: PRMT1 binders on small-molecule microarrays, primary screen, biochemical, small-molecule microarray, 635 nm fluorescence (AID 1088); settings: small-molecule microarray binding, higher = more signal;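 note: binding of Prmt1 protein to compounds spotted on small-molecule microarray slides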
[12] = yeast growth modulation, basal conditions, primary screen, YJM789 clinical isolate, OD600, 24 h (AID 1089);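 note: growth of clinical yeast isolate S. cerevisiae YJM 789 seeded 1000 cells per well; test concentration not given here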; settings: S. cerevisiae YJM789 growth, higher = more signal, called active from +8 up or from −8 down
[13] = fission yeast growth modulation, primary screen, strain 972, OD600, 24 h, no modulator (AID 1090);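 note: basal condition with compound alone and no growth modifier present; test concentration not given here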; settings: S. pombe 972 growth, higher = more signal, called active from +8 up or from −8 down
[14] = S. cerevisiae growth modulation with rapamycin, primary screen, strain BY4716, OD600, 96 h (AID 1091); settings: higher = more signal, called active from +8 up or from −8 down; note: test concentration not given here
[15] = target: Torsin-1A-interacting protein 2 (Homo sapiens) (UniProt Q8NFQ8); experiment: LULL1 binders on small-molecule microarray, primary screen, cell lysate, human LULL1 lysate, 635/667 nm fluorescence (AID 1092); settings: hLULL1 lysate binding, 635 nm fluorescence, higher = more signal;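 note: probe is lysate of COS7 cells overexpressing human LULL1; score merges per-feature 667 nm fluorescence with signal-to-noise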
[16] = E. coli growth modulation, two-sided OD650, primary screen, E. coli filamentation project, strain DRC41, 24 h (AID 1093); settings: OD650, 24 h, higher = more signal, called active from +8 up or from −8 down;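 note: MC1000 strain lacking acrAB efflux and sulA so SOS filamentation is blocked; test concentration not given here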
[17] = small-molecule microarray binders of probe aLefty2, primary screen, biochemical, biotinylated probe, 635/667 nm fluorescence (AID 1094); settings: higher = more signal;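 note: score merges spot fluorescence near 667 nm with spot signal-to-noise ratio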
[18] = tested on: Noggin (protein binding on small-molecule microarray); experiment: Noggin binders on small-molecule microarray, primary screen, biochemical, 635/667 nm fluorescence (AID 1095); settings: 635 nm fluorescence, higher = more signal;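 note: score merges 667 nm feature fluorescence with signal to noise over triplicate slides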
[19] = target: Neurogenic locus notch homolog protein 3 (Homo sapiens) (UniProt Q9UM47); experiment: NOTCH3 binders on small-molecule microarray, primary screen, biochemical, 635/667 nm fluorescence (AID 1096); settings: NOTCH3 binding, 635 nm fluorescence, higher = more signal
[20] = small-molecule microarray binders of probe aEGFR, primary screen, biochemical, biotinylated probe, 635/667 nm fluorescence (AID 1097); settings: higher = more signal;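 note: probe is a biotinylated anti-EGFR antibody binding compounds printed on slides; score combines fluorescence near 667 nm and signal to noise of each spot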

Chain of Pro-neuregulin-1, membrane-bound isoform (Homo sapiens) (Q02297 whole entry, looked up, the tested form may be a part, canonical isoform): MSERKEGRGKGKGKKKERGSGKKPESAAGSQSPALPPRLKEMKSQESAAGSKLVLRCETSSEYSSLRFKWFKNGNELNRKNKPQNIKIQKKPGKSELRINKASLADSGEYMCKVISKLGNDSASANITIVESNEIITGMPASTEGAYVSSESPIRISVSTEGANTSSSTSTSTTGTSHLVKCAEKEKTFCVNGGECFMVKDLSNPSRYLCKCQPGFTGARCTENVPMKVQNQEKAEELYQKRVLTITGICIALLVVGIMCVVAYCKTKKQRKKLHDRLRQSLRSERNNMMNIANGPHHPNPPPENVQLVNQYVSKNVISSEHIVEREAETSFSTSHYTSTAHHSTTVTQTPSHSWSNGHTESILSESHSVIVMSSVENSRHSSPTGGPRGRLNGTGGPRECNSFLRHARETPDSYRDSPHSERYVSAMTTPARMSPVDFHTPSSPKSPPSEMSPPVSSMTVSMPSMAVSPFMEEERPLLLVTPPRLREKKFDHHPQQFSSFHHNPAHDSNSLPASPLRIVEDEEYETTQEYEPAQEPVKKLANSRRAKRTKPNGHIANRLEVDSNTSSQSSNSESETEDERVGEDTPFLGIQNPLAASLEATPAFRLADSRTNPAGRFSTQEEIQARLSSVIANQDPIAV
Chain of Neurogenic locus notch homolog protein 3 (Homo sapiens) (Q9UM47 whole entry, looked up): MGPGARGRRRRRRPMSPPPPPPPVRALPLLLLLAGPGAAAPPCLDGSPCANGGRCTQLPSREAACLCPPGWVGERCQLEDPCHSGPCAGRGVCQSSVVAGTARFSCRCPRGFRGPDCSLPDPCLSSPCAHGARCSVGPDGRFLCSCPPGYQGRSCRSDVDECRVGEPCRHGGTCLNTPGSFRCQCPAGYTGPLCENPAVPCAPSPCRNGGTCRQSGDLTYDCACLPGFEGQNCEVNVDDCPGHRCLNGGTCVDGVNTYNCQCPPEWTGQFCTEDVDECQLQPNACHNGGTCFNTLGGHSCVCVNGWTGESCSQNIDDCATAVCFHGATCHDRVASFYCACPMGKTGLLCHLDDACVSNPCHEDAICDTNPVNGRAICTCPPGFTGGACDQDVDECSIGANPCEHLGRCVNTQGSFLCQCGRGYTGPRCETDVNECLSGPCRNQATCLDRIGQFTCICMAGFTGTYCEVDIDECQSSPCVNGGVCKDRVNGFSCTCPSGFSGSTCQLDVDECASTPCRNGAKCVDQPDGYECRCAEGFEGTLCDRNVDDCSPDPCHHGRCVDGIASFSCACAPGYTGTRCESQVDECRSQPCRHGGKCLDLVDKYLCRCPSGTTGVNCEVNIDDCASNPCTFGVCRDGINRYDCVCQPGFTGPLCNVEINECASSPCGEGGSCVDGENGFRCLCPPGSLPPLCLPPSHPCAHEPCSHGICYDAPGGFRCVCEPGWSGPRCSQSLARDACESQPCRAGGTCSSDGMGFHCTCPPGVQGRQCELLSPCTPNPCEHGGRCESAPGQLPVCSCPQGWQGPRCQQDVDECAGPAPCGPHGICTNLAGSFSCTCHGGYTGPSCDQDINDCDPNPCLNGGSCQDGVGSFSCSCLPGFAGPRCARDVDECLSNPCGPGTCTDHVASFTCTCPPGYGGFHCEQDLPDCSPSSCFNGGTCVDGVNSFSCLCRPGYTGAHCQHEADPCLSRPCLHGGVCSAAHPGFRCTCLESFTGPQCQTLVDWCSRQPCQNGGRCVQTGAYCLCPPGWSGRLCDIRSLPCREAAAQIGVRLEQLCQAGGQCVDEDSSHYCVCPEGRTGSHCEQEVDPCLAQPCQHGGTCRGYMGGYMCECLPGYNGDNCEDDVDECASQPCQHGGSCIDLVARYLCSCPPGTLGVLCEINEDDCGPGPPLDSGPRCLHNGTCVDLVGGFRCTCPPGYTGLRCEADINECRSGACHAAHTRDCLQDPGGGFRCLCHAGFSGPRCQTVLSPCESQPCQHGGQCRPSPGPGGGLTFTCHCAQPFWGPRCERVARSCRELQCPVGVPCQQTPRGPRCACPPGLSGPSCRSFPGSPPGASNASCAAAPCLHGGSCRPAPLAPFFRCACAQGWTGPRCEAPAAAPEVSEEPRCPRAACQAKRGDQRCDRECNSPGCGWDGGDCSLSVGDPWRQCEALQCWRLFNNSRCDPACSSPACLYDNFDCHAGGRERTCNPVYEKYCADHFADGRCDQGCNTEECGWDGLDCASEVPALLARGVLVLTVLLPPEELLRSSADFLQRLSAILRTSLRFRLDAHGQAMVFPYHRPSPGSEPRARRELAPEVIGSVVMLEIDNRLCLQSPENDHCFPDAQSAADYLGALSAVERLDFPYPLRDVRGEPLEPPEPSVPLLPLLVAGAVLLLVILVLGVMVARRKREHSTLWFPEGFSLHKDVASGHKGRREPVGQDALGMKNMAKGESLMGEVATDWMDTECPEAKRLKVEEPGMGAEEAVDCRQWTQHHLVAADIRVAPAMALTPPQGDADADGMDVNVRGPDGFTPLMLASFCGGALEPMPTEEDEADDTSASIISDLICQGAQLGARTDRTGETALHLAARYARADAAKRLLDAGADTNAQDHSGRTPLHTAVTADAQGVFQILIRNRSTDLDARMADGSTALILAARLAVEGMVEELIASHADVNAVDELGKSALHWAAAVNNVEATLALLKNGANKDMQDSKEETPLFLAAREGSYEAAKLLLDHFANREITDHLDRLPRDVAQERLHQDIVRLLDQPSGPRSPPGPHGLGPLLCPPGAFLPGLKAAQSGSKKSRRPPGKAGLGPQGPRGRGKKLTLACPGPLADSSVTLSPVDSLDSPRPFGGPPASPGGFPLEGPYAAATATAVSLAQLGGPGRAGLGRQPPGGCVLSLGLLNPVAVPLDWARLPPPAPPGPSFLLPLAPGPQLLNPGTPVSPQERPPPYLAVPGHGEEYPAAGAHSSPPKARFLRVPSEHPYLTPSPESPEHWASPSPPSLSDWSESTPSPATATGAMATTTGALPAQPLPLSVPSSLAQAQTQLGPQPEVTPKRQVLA
Chain of Torsin-1A-interacting protein 2 (Homo sapiens) (Q8NFQ8 whole entry, looked up): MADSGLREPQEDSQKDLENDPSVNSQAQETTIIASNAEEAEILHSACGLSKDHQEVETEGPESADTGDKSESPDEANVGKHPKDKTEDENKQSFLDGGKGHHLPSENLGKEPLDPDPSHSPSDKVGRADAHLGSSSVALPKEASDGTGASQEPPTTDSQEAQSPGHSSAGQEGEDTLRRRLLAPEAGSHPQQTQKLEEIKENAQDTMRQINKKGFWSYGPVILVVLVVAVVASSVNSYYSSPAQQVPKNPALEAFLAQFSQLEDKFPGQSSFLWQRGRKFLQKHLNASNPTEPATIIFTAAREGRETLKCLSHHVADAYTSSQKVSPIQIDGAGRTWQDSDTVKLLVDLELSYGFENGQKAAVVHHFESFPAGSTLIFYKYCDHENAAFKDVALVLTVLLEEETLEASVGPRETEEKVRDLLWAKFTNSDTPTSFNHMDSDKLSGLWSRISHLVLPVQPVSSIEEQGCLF

Compound | composite z-score [1] | composite z-score [2] | composite z-score [3] | composite z-score [4] | composite z-score [5] | composite z-score [6] | composite z-score [7] | z-score [8] | composite z-score [9] | composite z-score [10] | composite z-score [11] | z-score [12] | z-score [13] | z-score [14] | composite z-score [15] | z-score [16] | composite z-score [17] | composite z-score [18] | composite z-score [19] | composite z-score [20]
O=C(O)C1=CC[C@H]2C(=O)N(c3ccccc3)C(=O)[C@@H]12 | 0.115 | -0.037 | 0.0601 | 0.676 | 1.58 | 0.42 | 1.16 | -0.127 (inactive) | 0.914 | 0.0749 | 0.964 | 0.735 (inactive) | 1.38 (inactive) | 1.52 (inactive) | 2.5 | -0.148 (inactive) | 0.0694 | -0.312 | 1.06 | 0.186
COCCOC(=O)N1C(=O)[C@@]2(c3cc(C#CCCO)ccc31)[C@H](C(=O)N1CCN(c3ncccn3)CC1)[C@H]1C(=O)O[C@H](c3ccccc3)[C@H](c3ccccc3)N1[C@@H]2c1ccc(OCCO)cc1 | -0.372 | 0.713 | 0.0001 | 0.641 | 0.718 | 1.53 | 1.3 | -0.31 (inactive) | 0.832 | -0.171 | 1.53 | 2.26 (inactive) | 1.9 (inactive) | 5.64 (inactive) | 3.11 | -0.466 (inactive) | -0.025 | 0.86 | 1.05 | 0.0193
CCCCC(=C=CC[C@H](O)c1cccc(OCCO)c1)C[C@H](O)c1cc(Cl)cc(Cl)c1O | -0.288 | -0.027 | -0.0376 | 0.526 | -0.107 | 0.665 | 0.616 | -1.64 (inactive) | 0.137 | -0.197 | 1.53 | 0.59 (inactive) | -1.71 (inactive) | 0.102 (inactive) | 1.81 | 0.206 (inactive) | 0.206 | 0.999 | 0.883 | -0.112
CC(CO)N1C(=O)[C@@H]2[C@H]3C(=O)OCC=C[C@H]3OC23C=CCN(c2ccc4ccccc4c2)C(=O)[C@@H]13 (stereo not given in full) | 0.865 | -1.47 | -0.149 | -0.451 | -1.19 | -1.2 | 0.632 | 0.621 (inactive) | -0.946 | -0.0994 | -0.534 | -0.112 (inactive) | -0.688 (inactive) | -0.128 (inactive) | -1.16 | -0.594 (inactive) | 0.111 | -1.89 | -1.4 | -0.301

From PubChem BioAssay
